Source: PubChem (National Center for Advancing Translational Sciences (NCATS))
Compounds with a hit are over-represented: about 3.7% of the library has one in this group of screens.
VDR inh: Inhibitors of the vitamin D receptor (VDR): qHTS; Vitamin D3 receptor (Homo sapiens), P11473; VDR-SRC2-3 peptide fluorescence polarization, 2 h; Potency, µM, without a hit: max response, negative = inhibition, actives largely listed as inhibitors; hit rate 0.93% among 400,000; further: potency means the concentration at half of the fitted maximal effect; on the % scale 0 is the no-effect control and ±100 the full control effect
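Signal is fluorescence polarization, reporting how far test compounds block the interaction of VDR with the SRC2-3 coregulator peptide after a 2 h room-temperature incubation.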
PLK1 PBD inh: qHTS for Inhibitors of PLK1-PDB (polo-like kinase 1 - polo-box domain): Primary Screen. Plk1 PBD binding of FITC phosphopeptide, fluorescence polarization. Potency, µM, for inactives: max response, negative = inhibition, hits mostly inhibitors. hit rate 2.8% among 360,000. Serine/threonine-protein kinase PLK1 (Homo sapiens), P53350; further: potency means the concentration at half of the fitted maximal effect; series mostly up to about 57 µM; on the % scale 0 is the no-effect control and ±100 the full control effect; nearly all actives have a fitted effect of over 65% in size
WRN inhibitor: qHTS for Inhibitors of WRN Helicase; Bifunctional 3'-5' exonuclease/ATP-dependent helicase WRN (Homo sapiens), Q14191; WRN helicase unwinding, fluorescent forked duplex, kinetic; Potency, µM (series often up to 114 µM), inactives show top-dose activity change, negative = inhibition, most hits filed as inhibitors; hit rate 0.46% among 360,000; further: potency means the concentration at half of the fitted maximal effect; on the % scale 0 is the no-effect control and ±100 the full control effect; nearly all actives have a fitted effect of over 55% in size
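Primary qHTS, 1536-well format. 20 nM WRN + compound, 15 min RT; start with 100 nM forked fluorophore/quencher duplex, 2 mM ATP (final); kinetic read ex 525/em 598 nm.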
PI5P4K alpha inh: qHTS for Inhibitors of phosphatidylinositol 5-phosphate 4-kinase (PI5P4K); Phosphatidylinositol 5-phosphate 4-kinase type-2 alpha (Homo sapiens), P48426; PI5P4Kalpha enzyme, ADP-Glo luminescence, 60 min; active compounds read low; max response, %; hit rate 1.2% among 330,000; active means max response of -50% or lower; inconclusive means between -30% and -50%; inactive means -30% or higher; further: value at the top dose of about 77 µM; on the % scale 0 is the no-effect control and ±100 the full control effect
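Quantitative HTS of the MLSMR library against PI5P4Kalpha with substrate. ATP added last at 5 microM final; room temperature, 60 minutes. Remaining ATP depleted, ADP converted and read as luminescence.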
FEN1 inhibitor: qHTS Assay for the Inhibitors of Human Flap endonuclease 1 (FEN1); Potency, µM (series often up to 114 µM), for inactives: top-dose activity change, negative = inhibition, usual class: inhibitors; AID 588795, 2011; hit rate 0.35% among 390,000; Recombinant FEN1 flap cleavage, fluorescence, 15 min; P39748; further: potency means the concentration at half of the fitted maximal effect; on the % scale 0 is the no-effect control and ±100 the full control effect; nearly all actives have a fitted effect of over 65% in size
Target sequence (P39748 whole entry, looked up): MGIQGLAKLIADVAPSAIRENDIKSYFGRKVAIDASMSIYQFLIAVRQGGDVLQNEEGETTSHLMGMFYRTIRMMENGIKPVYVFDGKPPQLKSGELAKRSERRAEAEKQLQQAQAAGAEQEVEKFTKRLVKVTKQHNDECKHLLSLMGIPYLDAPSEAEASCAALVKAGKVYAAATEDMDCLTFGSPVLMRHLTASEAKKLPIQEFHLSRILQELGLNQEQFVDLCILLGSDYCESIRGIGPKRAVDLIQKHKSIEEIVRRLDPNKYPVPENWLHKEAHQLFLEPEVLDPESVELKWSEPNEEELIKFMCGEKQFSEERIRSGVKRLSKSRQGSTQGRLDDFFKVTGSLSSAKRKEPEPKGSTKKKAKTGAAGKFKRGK
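FEN1 at 10 nM, compound pretreatment for 15 min (room temperature), 50 nM final substrate to initiate; endpoint reads at 0 and 15 min; DMSO-only plates used as vehicle background.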
TCR activator: Activators of T cell receptors: qHTS campaign; 330,000 tested, under 10 active; Potency, µM (doses to about 9.22 µM), without a hit: at the highest dose activation of IL-2 secretion, most hits filed as activators; primary human leukocytes, anti-CD3, IL-2 HTRF, 48 h; further: % of control where 0% means no effect
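Compounds are tested in HTS on primary human leukocytes co-incubated with a-CD3 beads for 48 hr. IL-2 output is measured by time-resolved FRET.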
Active calls of the source: *; ? = inconclusive; nt = no result given; [ ] = remark or other dose. Unless noted, the call rests on the fitted dose curve; in most records, active means well fitted curve in the direction sought with a large enough effect; inconclusive means small, poorly fitted or top-dose-only effect, or another doubt; inactive means no such curve, though single readings can be large; an effect the other way counts as inactive or inconclusive.

SMILES	VDR inh	PLK1 PBD inh	WRN inhibitor	PI5P4K alpha inh	FEN1 inhibitor	TCR activator
COCCn1c(=O)c(CCc2ccccc2)nc2cnc(Oc3ccccc3)nc21	1%	nt	nt	nt	nt	nt
CC(=O)c1cnc2c(-c3ccc(Cl)cc3)cnn2c1C	-7%	30µM*	14%	10	-1%	-1%[46.1 µM]
Cc1cc(N/N=C/c2ccco2)c2ccccc2n1	?	24µM*	1%	-27	4%	6%
Cc1cc(NC(=O)CSc2[nH]c(=O)cc(C(F)(F)F)c2C#N)no1	8%	-2%	-9%	-75*	19%	-6%
S=c1nc(C2CC2)[nH]c2ccccc12	?	24µM*	-23%[57.1 µM]	?	-4%	-4%
CCCN(CCC)C(=O)Cn1c(SCc2cccc(C(F)(F)F)c2)nc2cccnc21	13%	nt	nt	nt	-1%	nt
CCn1cc(S(=O)(=O)c2ccc(C)cc2)[nH]c1=O	-2%	-1%	0%	-1	-4%	11%
COc1ccc(C(=S)N2CCN(c3cccc(Cl)c3)CC2)c(OC)c1	?	12µM*	-7%	-5	0%	-1%
O=C(O)c1cc(C(=O)O)c(C(=O)N(Cc2cccc(Oc3ccccc3)c2)[C@H]2CCCc3ccccc32)cc1C(=O)O	-11%	nt	nt	nt	nt	nt
O=C(O)c1cc2ncc(-c3[nH]ncc3[N+](=O)[O-])cn2n1	4%	-14%	?	-56*	-6%	-4%
Cc1c(NC(=O)Nc2ccc([N+](=O)[O-])cc2)c(=O)n(-c2ccccc2)n1C	?	9.5µM*	-28%	?	-7%	-4%
CC(C)(C)NC(=O)NC(=O)COC(=O)COc1ccc(Cl)cc1Cl	?	12µM*	6%	-14	2%	-8%
Cc1ccc(/C=N/NC(=O)c2nnn(-c3nonc3N)c2CNc2ccccc2)cc1	?	19µM*	-2%	-20	-8%	-2%
CS(=O)(=O)OCC(O)C(O)COS(C)(=O)=O (stereo unspecified)	5%	nt	nt	nt	nt	nt
COc1cc(/C=C2/SC(=S)N(C)C2=O)ccc1OC(=O)c1ccco1	17%	25%	-23%	1	-2%	-3%[46.1 µM]
COc1ncc2nc(-c3cccs3)c(=O)n(C)c2n1	-9%	nt	nt	nt	nt	nt
O=C(O)c1cc2cc(Cl)ccc2oc1=O	4%	-5%	-4%	nt	-11%	-6%
COc1cc(NC(=O)CCc2nnc3ccc(N4CCN(c5cccc(OC)c5)CC4)nn23)cc(OC)c1	-7%	4%	-3%	1	-3%	10%
O=C(Nc1ccc(Cc2ccc(NC(=O)C3CC3)cc2)cc1)C1CC1	-6%	27µM*	0%	-7	-5%	3%
CC12CCC=CC1C(c1ccc(Br)cc1F)N(Cc1ccccc1)C2=O (stereo unspecified)	?	nt	nt	nt	-9%	nt
COc1ccc(Nc2nc(-c3sc(N)nc3C)cs2)cc1	-23%	?	-8%	-21	-8%	-6%
COc1cccc(C2CC(c3ccc(Cl)cc3)n3nc(N)nc3N2)c1 (stereo unspecified)	?	21µM*	-1%	-6	11%	-4%
CC(=O)N(C)Cc1ccc(C(=O)CCl)cc1	-19%	5.3µM*	-24%	0	3%	2%
CCc1cc2c(=O)n(Cc3ccco3)c(SCc3c(C)noc3C)nc2s1	79µM*	-24%	-28%	-22	-2%	-4%
CCSC1=NC2(CCN(C(=O)NC3CCCCC3)CC2)N=C1c1ccc(Cl)cc1	21%	nt	nt	nt	5%	nt
SMILES	VDR inh	PLK1 PBD inh	WRN inhibitor	PI5P4K alpha inh	FEN1 inhibitor	TCR activator
COc1ccc2c(C)nc(Nc3nc(C)c(C)c(=O)[nH]3)nc2c1	-6%	5%	2%[57.1 µM]	nt	45µM*	3%
COc1ccccc1NS(=O)(=O)c1cc(N)ccc1N1CCCCC1	-15%	3µM*	-9%	0	-3%	0%
CCC(=O)Oc1ccc(C2Nc3ccccc3-c3nnc(SC)nc3O2)cc1 (stereo unspecified)	-12%	nt	nt	nt	3%	nt
Cc1cc(C)cc(NC2=C(N)C(=O)c3ccccc3C2=O)c1	89µM*	-2%	21%	6	-14%	1%
O=C1CCC(C(=O)Nc2ccccc2)N1 (stereo unspecified)	1%	-19%	3%	4	-1%	5%[46.1 µM]
CN(C)/C=N/c1nc2nccc(-c3ccc(Cl)cc3)n2n1	-6%	2%	1%	3	17%	-4%
O=C(O)c1cccc(-c2nnn(Cc3ccccc3Cl)n2)c1	-25%	21µM*	11%	?	-2%	3%[46.1 µM]
CC(C)C(C(=O)O)N1C(=O)/C(=C/C=C/c2ccco2)SC1=S (stereo unspecified)	-31%	3µM*	3.5µM*	-94*	18µM*	0%
O=C(NNC(=O)c1sccc1-n1cccc1)c1ccccc1	-21%	24µM*	2%	-17	6%	-2%
CCCCNc1c2c3c(cccc3n(C)c1=O)C(=O)c1ccccc1-2	1%	2.4µM*	?	nt	?	0%[46.1 µM]
CC(=O)c1cc(CN2CCN(CCC(C)C)C(CCO)C2)cs1 (stereo unspecified)	?	21µM*	11%	-7	2%	-4%
CC(C)c1ccc(Nc2c(-c3ccc(N(C)C)cc3)nc3cnccn23)cc1	-13%	nt	nt	nt	-16%	nt
Clc1ccccc1OCc1nc(-c2ccncc2)no1	-6%	6.7µM*	5%	-28	1%	-9%
COCCN(CC(=O)NCc1ccc2c(c1)OCO2)C(=O)CCC(=O)Nc1nccs1	-13%	-5%	3%	0	0%	1%[46.1 µM]
O=C(O)CN1C(=O)/C(=C\c2ccccc2OCc2ccc(Cl)cc2Cl)SC1=S	?	27µM*	?	-25	-30%	1%
O=C(CCC1N=C2c3ccccc3N=C(SCc3cccc(F)c3)N2C1=O)NCc1cccs1 (stereo unspecified)	6%	nt	nt	nt	?	nt
Cc1cccc(NC(=O)CCC(=O)OCc2ccc(Br)cc2)c1	-14%	4%	-2%	10	-1%	4%[46.1 µM]
O=c1c(-c2ccccc2)c[nH]n1-c1cccc([N+](=O)[O-])c1	16%	-10%	-1%	-5	1%	-11%
Cc1nn(-c2ccc(F)cc2)c(-n2cccc2)c1C(=O)NCCc1ccc(Cl)cc1	4%	nt	nt	nt	-5%	nt
CCCCCCC[n+]1ccc(/C=C/c2c[nH]c3ccccc23)c2ccccc21	nt	nt	nt	nt	25µM*	nt
Cc1ccc(S(=O)(=O)Nc2cccnc2)cc1	?	21µM*	10%	?	1%	nt
